# Screens from PubChem.
# In the library only some 2.1% were active in any assay of this set; here they are far more common.
# GRP78 ERSR act: ER stress response induction in glioma | U87-MG GRP78 promoter luciferase reporter, 16 h | Potency, µM, for the others: at the top dose activation, most hits filed as activators | 0.02% of 420,000 active | AID 602332; also: series mostly up to about 76 µM; % of control where 0% means no effect; nearly all actives have a fitted effect of over 35% in size
#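 Stably transfected U87-MG glioma cells carrying a GRP78-based luciferase sensor; 16 h compound incubation. Luminescence end-point read 10 min after Bright-Glo addition at room temperature.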
# Abeta rescue: compounds reversing amyloid beta toxicity in yeast. yeast expressing A-beta42, growth rescue, OD600, 48 h; response scale: 0% DMSO, 100% iron-clioquinol control. Potency, µM (top dose mostly 46.1 µM), actives largely listed as activators. 0.063% of 410,000 active. AID 1347071; also: nearly all actives have a fitted effect of over 55% in size
#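 Yeast A-beta toxicity model in growth medium with pinned compounds, 48 h at 30 C; growth read as absorbance at 600 nm. Normalized to FeCl3/clioquinol equimolar mix (positive) and DMSO (negative).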
# aSyn yeast inh: rescues yeast growth from alpha-synuclein toxicity; Yeast expressing alpha-synuclein, growth rescue, BacTiter-Glo, 24 h; Potency, µM (series often up to 46.1 µM), for the others: at the highest dose growth rescue (activation), hits mostly activators; 0.14% of 370,000 active; AID 652106; also: % of control where 0% means no effect; nearly all actives have a fitted effect of over 65% in size
#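 Screening used galactose-induced yeast with toxic alpha-synuclein levels, exposed to compound for 24 hr at 30 deg C. Cell growth, read with BacTiter-Glo luminescence, gave the measured signal.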
# TDP43 rescue: inhibitors of TDP-43 toxicity in yeast; 1.8% of 410,000 active; AID 652104; TDP-43 expressing yeast growth rescue, BacTiter-Glo, 24 h; Potency, µM (highest dose often 46.1 µM), inactives show top-dose growth rescue (activation), most hits filed as activators; also: % of control where 0% means no effect; nearly all actives have a fitted effect of over 50% in size
#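 Luminescence from BacTiter-Glo reports growth of TDP-43-expressing yeast after 24 hr at 30 deg C with compound. Cells were raffinose-pregrown to mid-log, then seeded in galactose medium at OD600=0.02.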
# Mito fusion act: mitochondrial division inhibition or fusion activation | AID 485298 | Potency, µM (highest dose often 46.1 µM), for the others: at the highest dose growth rescue (activation), most hits filed as activators | 0.23% of 320,000 active | S. cerevisiae fusion-defective mutant growth rescue, CellTiterGlo 48 h; also: % of control where 0% means no effect; nearly all actives have a fitted effect of over 45% in size
#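 Yeast fusion mutant, YPEG (non-fermentable carbon), compound, 48 h at 37C non-permissive; CellTiterGlo added, 10 min RT, luminescence read. Rescued growth = division inhibition.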
# A-T KAP1 phos: potential ataxia-telangiectasia treatments restoring KAP-1 phosphorylation; F2112 A-T fibroblasts, KAP-1 phosphorylation AlphaLISA; neocarzinostatin DNA damage 30 min before lysis; Potency, µM (highest dose often 57.5 µM), without a hit: top-dose activation, actives largely listed as activators; 0.19% of 320,000 active; AID 485349; also: % of control where 0% means no effect; nearly all actives have a fitted effect of over 45% in size
#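 hTERT-immortalized A-T patient fibroblasts (F2112), 500 cells/well in OPTI-MEM, 1% FBS, got compounds for 60 min, then NCS for 30 min at 37C. Lysates were then assayed for phospho-KAP-1 by AlphaLISA (anti-pKAP1 donor, anti-KAP1 acceptor beads), 6 hr at 25C.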
# Active calls of the source: *; i = inactive; ? = inconclusive; . = not tested or not shown. Calls follow the shape of the dose curve; as a rule, active = well fitted curve in the direction sought with a large enough effect; inconclusive = small, poorly fitted or top-dose-only effect, or another doubt; inactive = no such curve, though single readings can be large; an effect the other way counts as inactive or inconclusive. Potency is read from the fitted curve at half-maximal effect.
SMILES,GRP78 ERSR act,Abeta rescue,aSyn yeast inh,TDP43 rescue,Mito fusion act,A-T KAP1 phos
Cc1cc(-c2ccccc2)n2nc(C)c(C#N)c2n1,-2%,i,-12%,16µM*,13%,-9%
O=C(c1ccc(F)cc1)C1CCN(C(=S)Nc2ccc(F)cc2)CC1,-3%,?,12%,22µM*,-3%,-3%
Cc1cccc(-n2ccnc2SCC(=O)Nc2ccc3c(c2)OCCO3)c1,-2%,i,9%,?,17%,-1%
Cc1nc2c(ccc3nc(NC(=O)c4ccc5c(c4)OCCO5)sc32)s1,6%,i,-2%,0%,-4%,-1%
CCOC(=O)N1C(=O)[C@](c2ccc(Cl)cc2)(C(C)C)N1C(=O)OCC,3%,i,-16%,16µM*,3%,26%
CCOC(=O)c1[nH]c(C)c(CCC(=O)NCc2ccc(OC(C)C)cc2)c1C,-3%,i,.,-3%,.,.
Cc1ccc(C(=O)/C=C/c2ccc3c(c2)OCO3)o1,4%,i,-1%,26%,-6%,-2%
NCC(O)CC(=O)O (configuration not stated),-5%,.,.,.,.,.
CC(C)C1C(=O)N(Cc2cn(CCC3OCCO3)nn2)CCS(=O)(=O)N1Cc1ccc(-c2ccccc2)cc1 (configuration not stated),-3%,i,0%,?,.,.
COc1cc2ccccc2cc1C(=O)N1CCN(c2nc3ccc(F)cc3s2)CC1,-1%,i,.,13µM*,.,.
COc1ccc(S(=O)(=O)Nc2noc3ccccc23)cc1OC,-4%,i,-5%,?,-11%,-7%
CCOc1ccccc1CNC(=O)c1cc2n(n1)CCCN(Cc1ccc(C)cc1)C2=O,-3%,?,.,35µM*,.,.
COc1ccc(-c2coc3c(C(=O)Nc4cccnc4)cccc23)c(C)c1,-1%,i,-13%,18µM*,.,.
OCCCNc1nc(-c2ccc(Cl)cc2)nnc1-c1ccc(Br)cc1,-5%,i,-9%,16%,13µM*,4%
COc1ccc2[nH]c(C(=O)N3CCN(c4ccccc4F)CC3)c(C)c2c1,-1%,i,1%,16µM*,-52%,4%
c1ccc2c(c1)CCN(c1nc3ccccc3n3cnnc13)C2,3%,i,-6%,35µM*,4%,9%
CCc1nn2c(=O)cc(COC(=O)c3cccc(NC(=O)c4cccs4)c3)nc2s1,0%,i,.,19%,.,.
Oc1ccccc1CNc1cccc2cccnc12,7%,i,-25%,14µM*,3%,-2%
COC(c1ccccc1)C(C)C(OC)C(C)C(OC)C(C)C(C)=O (configuration not stated),-5%,.,.,.,.,.
COc1ccc(C)cc1NC(=O)c1cc2c(=O)n3ccccc3nc2n1C,1%,i,0%,-9%,6%,3%
C/C(=N/NC(N)=S)c1cc2ccc(O)cc2oc1=O,3%,11µM*,-6%,20%,3%,3%
O=C(CCC1N=C2c3ccccc3N=C(SCC(=O)Nc3ccc(F)cc3)N2C1=O)NCc1cccs1 (configuration not stated),-2%,i,.,35µM*,.,.
COc1ccc(-c2nc3ccc(Cl)cn3c2Cc2ccccc2)cc1OC,2%,i,-1%,23%,.,.
CCN(CC)S(=O)(=O)c1ccc(Cl)c(NC(=O)COC(=O)c2ccc(O)cc2)c1,-7%,i,-2%,3%,-6%,4%
COc1ccc(Nc2ncnc3c2nc2n3CCCC2)cc1Cl,-1%,i,.,13µM*,.,.
Fc1ccccc1Nc1ncnc2c1nnn2Cc1ccccc1,12%,?,0%,11µM*,-11%,-1%
CC(=O)NC(c1ccccc1)c1nc(-c2cccs2)cs1 (configuration not stated),1%,i,2%,16µM*,.,.
